This note sets out measurements from PubChem BioAssay (NCATS).

Each structure is given as a SMILES string. Where “and” joins values, the source holds several entries; their conditions need not be identical. Equal values may be shown once. Records with an inconclusive call do not appear. Calls of active or inactive are those of the source. Unless noted, calls come from the whole dose curve; as a rule, active = well fitted inhibition curve with a large enough effect; inconclusive = small, poorly fitted or top-dose-only effect; inactive = flat fitted curve, though single readings scatter.

Sequence of Retinoic acid receptor RXR-alpha (Homo sapiens) (P19793 whole entry, looked up): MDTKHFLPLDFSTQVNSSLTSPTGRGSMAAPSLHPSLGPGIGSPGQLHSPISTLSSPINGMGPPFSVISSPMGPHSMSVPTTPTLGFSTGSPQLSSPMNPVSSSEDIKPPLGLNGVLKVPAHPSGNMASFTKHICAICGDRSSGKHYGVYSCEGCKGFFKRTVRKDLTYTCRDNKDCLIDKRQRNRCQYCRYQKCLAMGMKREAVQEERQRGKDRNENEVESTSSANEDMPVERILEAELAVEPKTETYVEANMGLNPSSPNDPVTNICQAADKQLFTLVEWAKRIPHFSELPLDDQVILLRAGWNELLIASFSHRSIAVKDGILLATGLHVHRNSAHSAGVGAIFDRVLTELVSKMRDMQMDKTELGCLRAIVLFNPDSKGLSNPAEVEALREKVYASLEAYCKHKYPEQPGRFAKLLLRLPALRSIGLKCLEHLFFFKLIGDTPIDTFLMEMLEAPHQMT
Sequence of Voltage-gated inwardly rectifying potassium channel KCNH2 (Homo sapiens) (Q12809 whole entry, looked up): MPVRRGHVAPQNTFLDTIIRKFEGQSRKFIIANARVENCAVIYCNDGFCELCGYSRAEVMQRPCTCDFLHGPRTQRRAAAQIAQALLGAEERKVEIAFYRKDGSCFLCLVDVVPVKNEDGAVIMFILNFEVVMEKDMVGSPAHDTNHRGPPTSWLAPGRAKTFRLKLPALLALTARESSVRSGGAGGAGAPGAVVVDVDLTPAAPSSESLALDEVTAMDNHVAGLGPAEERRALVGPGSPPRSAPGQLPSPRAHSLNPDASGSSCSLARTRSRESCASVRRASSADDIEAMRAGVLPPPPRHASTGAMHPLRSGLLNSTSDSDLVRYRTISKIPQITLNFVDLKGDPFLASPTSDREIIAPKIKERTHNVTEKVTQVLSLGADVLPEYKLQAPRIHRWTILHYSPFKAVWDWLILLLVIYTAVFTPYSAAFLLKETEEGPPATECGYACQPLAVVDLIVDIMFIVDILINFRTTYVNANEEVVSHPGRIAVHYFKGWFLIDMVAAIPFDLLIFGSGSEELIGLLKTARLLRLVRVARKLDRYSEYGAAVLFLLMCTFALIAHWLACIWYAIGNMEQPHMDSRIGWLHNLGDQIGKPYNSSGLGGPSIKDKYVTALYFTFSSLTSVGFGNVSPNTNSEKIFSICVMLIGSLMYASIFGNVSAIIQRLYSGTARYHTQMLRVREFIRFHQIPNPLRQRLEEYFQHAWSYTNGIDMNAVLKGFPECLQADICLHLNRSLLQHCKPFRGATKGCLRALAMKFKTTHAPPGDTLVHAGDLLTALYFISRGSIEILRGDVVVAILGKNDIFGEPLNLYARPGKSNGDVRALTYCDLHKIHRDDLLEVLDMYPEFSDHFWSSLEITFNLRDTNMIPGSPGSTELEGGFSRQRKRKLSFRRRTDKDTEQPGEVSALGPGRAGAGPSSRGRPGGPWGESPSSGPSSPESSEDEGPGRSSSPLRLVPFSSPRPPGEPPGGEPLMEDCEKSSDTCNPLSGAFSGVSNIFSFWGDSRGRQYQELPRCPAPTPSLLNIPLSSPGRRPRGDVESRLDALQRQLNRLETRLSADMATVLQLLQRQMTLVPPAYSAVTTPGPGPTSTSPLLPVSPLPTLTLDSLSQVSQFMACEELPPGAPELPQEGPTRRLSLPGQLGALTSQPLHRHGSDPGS

Test system in one experiment: not listed separately
Description: qHTS assay for small molecule antagonists of retinoid X receptor alpha signaling (AID 588546; active = well fitted inhibition curve with a large enough effect in the signal ratio, with a control signal flat, not every such curve was filed as active; the % refers to the signal ratio; note: potency is the fitted concentration of half-maximal effect;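 for max response: cells stimulated with 9-cis-retinoic acid as agonist; % is set by controls: 0 for no effect and ±100 for the full control effect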). To be noted: HEK293T RXRa-UAS-bla, beta-lactamase ratio, antagonist mode; measured here: W530 green channel, cytotoxicity proxy. A digest of the protocol: (§1)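 Beta-lactamase reporter inhibition, read as CCF4 fluorescence ratio (ex 405, em 460/530 nm) after 2 h at RT. HEK293T UAS-bla cells, 2500/well, were stimulated with 9-cis-RA at 500 or 100 nM final alongside test compound for 18 h at 37 C.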
A general note: qHTS replaces the single test concentration by a dilution series.
In the case of `Cc1cc(Nc2ccc(O)cc2)ccc1N`, the max response is -15.7%.
On to `CN(C)c1ccc(C2(c3ccc(N(C)C)cc3)OC(=O)c3cc(N(C)C)ccc32)cc1`, for which the max response is -30.3%.
For `ClC1=C(Cl)C(Cl)(Cl)C(Cl)=C1Cl`, the max response is 5.17% and -3.52%.
For the compound `O=C=Nc1ccc(Cc2ccc(N=C=O)cc2)cc1`, the max response is -3.54% and -5.83%.
`CCC(C)Nc1ccc(NC(C)CC)cc1` (stereo unspecified): the max response is -40%.
As to `O=C1OC2(c3cc(Br)c(O)c(Br)c3Oc3c2cc(Br)c(O)c3Br)c2c(Cl)c(Cl)c(Cl)c(Cl)c21`, the max response amounted to 20.8%.
As to `C=C(C)c1ccccc1`, the max response was -0.247%.
Take `O=C1OC(O)C(C(Cl)Cl)=C1Cl` (stereo unspecified): the max response was -8.4%.
As for `Cc1ccc(S(=O)(=O)Oc2ccc(N=Nc3ccc(-c4ccc(N=Nc5c(O)ccc6cc(S(=O)(=O)O)cc(S(=O)(=O)O)c56)c(C)c4)cc3C)cc2)cc1`, the max response is -21.4%.

Another experiment has as its target Retinoic acid receptor RXR-alpha (Homo sapiens) (UniProt P19793). Described as above. To be noted: HEK293T RXRa-UAS-bla, beta-lactamase ratio, antagonist mode. The essentials: as §1
For the compound `Cc1cc(Nc2ccc(O)cc2)ccc1N`, the max response is 21.4% (inactive).
Still for that read-out and setting: then `CN(C)c1ccc(C2(c3ccc(N(C)C)cc3)OC(=O)c3cc(N(C)C)ccc32)cc1`, with 32.7% (inactive).
The same measure, in the same setting: the same measure for `ClC1=C(Cl)C(Cl)(Cl)C(Cl)=C1Cl`: -8.53% (inactive) and -12% (inactive).
On to `O=C=Nc1ccc(Cc2ccc(N=C=O)cc2)cc1`, for which the max response was 9.21% (inactive) and 0.991% (inactive).
Consider `CCC(C)Nc1ccc(NC(C)CC)cc1` (stereo unspecified), for which the Potency is 28.2 µM (active).
For `O=C1OC2(c3cc(Br)c(O)c(Br)c3Oc3c2cc(Br)c(O)c3Br)c2c(Cl)c(Cl)c(Cl)c(Cl)c21`, the max response is 7.11% (inactive).
Take `C=C(C)c1ccccc1`: the max response is -3.16% (inactive).
For the compound `O=C1OC(O)C(C(Cl)Cl)=C1Cl` (stereo unspecified), the max response is -25.5% (inactive).
Turning to `Cc1ccc(S(=O)(=O)Oc2ccc(N=Nc3ccc(-c4ccc(N=Nc5c(O)ccc6cc(S(=O)(=O)O)cc(S(=O)(=O)O)c56)c(C)c4)cc3C)cc2)cc1`, the max response is 14.7% (inactive).

The target in the next experiment is Thyroid hormone receptor beta (Homo sapiens) (UniProt P10828). Description: qHTS assay for small molecule antagonists of thyroid hormone receptor beta signaling (AID 588547; active = well fitted inhibition curve with a large enough effect in the signal ratio, with a control signal flat, not every such curve was filed as active; the % refers to the signal ratio;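 note: cells stimulated with 0.4 nM T3 agonist during compound exposure; % is set by controls: 0 for no effect and ±100 for the full control effect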). To be noted: TR-UAS-bla HEK293, beta-lactamase ratio, antagonist mode, 18 h. A digest of the protocol: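 TR-UAS-bla GripTite HEK293 cells in 2% charcoal/dextran FBS medium; compounds 0.59 nM to 92 uM with T3 at 0.4nM final, 18 h at 37 C. Beta-lactamase read by CCF4 fluorescence (460/530 nm); Hill fits gave IC50 and efficacy.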
Sequence of Thyroid hormone receptor beta (Homo sapiens) (P10828 whole entry, looked up): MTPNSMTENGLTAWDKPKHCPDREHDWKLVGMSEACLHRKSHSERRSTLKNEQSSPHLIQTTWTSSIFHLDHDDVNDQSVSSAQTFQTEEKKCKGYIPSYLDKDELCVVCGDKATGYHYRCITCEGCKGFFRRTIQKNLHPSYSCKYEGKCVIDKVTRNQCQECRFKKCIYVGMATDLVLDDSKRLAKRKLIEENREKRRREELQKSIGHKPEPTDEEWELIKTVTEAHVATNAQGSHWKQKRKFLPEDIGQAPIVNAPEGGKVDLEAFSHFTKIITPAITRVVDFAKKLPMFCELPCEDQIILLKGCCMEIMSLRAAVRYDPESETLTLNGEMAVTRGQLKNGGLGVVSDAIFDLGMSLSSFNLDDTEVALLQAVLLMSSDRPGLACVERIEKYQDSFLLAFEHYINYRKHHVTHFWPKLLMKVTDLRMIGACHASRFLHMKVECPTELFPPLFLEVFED
Consider `Cc1cc(Nc2ccc(O)cc2)ccc1N`, for which the activity change % (negative = inhibition) was -8.81% (inactive).
For `CN(C)c1ccc(C2(c3ccc(N(C)C)cc3)OC(=O)c3cc(N(C)C)ccc32)cc1`, the activity change % (negative = inhibition) was 12.5% (inactive).
Regarding `CO[C@H]1/C=C/O[C@@]2(C)Oc3c(C)c(O)c4c(O)c(c5c(c4c3C2=O)NC2(CCN(CC(C)C)CC2)N=5)=NC(=O)/C(C)=C\C=C\[C@H](C)[C@H](O)[C@@H](C)[C@@H](O)[C@@H](C)[C@H](OC(C)=O)[C@@H]1C`, the activity change % (negative = inhibition) was 5.09% (inactive).
Take `ClC1=C(Cl)C(Cl)(Cl)C(Cl)=C1Cl`: the activity change % (negative = inhibition) is -17.2% (inactive) and -1.82% (inactive).
Regarding `O=C=Nc1ccc(Cc2ccc(N=C=O)cc2)cc1`, the activity change % (negative = inhibition) is -3.37% (inactive) and 10% (inactive).
`O=C1OC2(c3cc(Br)c(O)c(Br)c3Oc3c2cc(Br)c(O)c3Br)c2c(Cl)c(Cl)c(Cl)c(Cl)c21`: the activity change % (negative = inhibition) is 2.12% (inactive).
The same measure, in the same setting: the same measure for `C=C(C)c1ccccc1`: 2.47% (inactive); for `Cc1ccc(S(=O)(=O)Oc2ccc(N=Nc3ccc(-c4ccc(N=Nc5c(O)ccc6cc(S(=O)(=O)O)cc(S(=O)(=O)O)c56)c(C)c4)cc3C)cc2)cc1`: 6.13% (inactive).

In a further experiment the target is Voltage-gated inwardly rectifying potassium channel KCNH2 (Homo sapiens) (UniProt Q12809). Description: qHTS Assay for Small Molecule Inhibitors of the Human hERG Channel Activity (AID 588834).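 Note: lower thallium flux fluorescence means stronger hERG block; nearly all actives have a fitted effect of over 50% in size.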 Note: potency is the fitted concentration of half-maximal effect. Conditions: U2OS BacMam hERG, FluxOR thallium flux fluorescence; series mostly up to 92.2 µM. A digest of the protocol:
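Thallium serves as surrogate for K+ influx through BacMam-delivered hERG in U2OS cells. Compounds are added for about 10 minutes after dye loading; stimulation buffer then starts flux, monitored kinetically on FDSS.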
For `c1cc(OCC2CO2)cc(OCC2CO2)c1` (stereo unspecified), the Potency entry is “inactive”.
`Cc1cc(Nc2ccc(O)cc2)ccc1N`: the Potency result is “inactive”.
Take `CO[C@H]1/C=C/O[C@@]2(C)Oc3c(C)c(O)c4c(O)c(c5c(c4c3C2=O)NC2(CCN(CC(C)C)CC2)N=5)=NC(=O)/C(C)=C\C=C\[C@H](C)[C@H](O)[C@@H](C)[C@@H](O)[C@@H](C)[C@H](OC(C)=O)[C@@H]1C`: the Potency entry is “inactive”.
Take `O=C(OCC(COC(=O)c1ccccc1)(COC(=O)c1ccccc1)COC(=O)c1ccccc1)c1ccccc1`: the Potency entry was “inactive”.
The same measure, in the same setting: the same measure for `Nc1ccc2cc3ccccc3cc2c1`: 5.01 µM (active); for `c1ccc2c(c1)-c1cccc3c1c-2cc1ccccc13`: “inactive”.
Turning to `Cc1cc(O)c(C(C)(C)C)cc1Sc1cc(C(C)(C)C)c(O)cc1C`, the Potency is 39.8 µM (active).
Still for that read-out and setting: the same measure for `CCC(C)Nc1ccc(NC(C)CC)cc1` (stereo unspecified): 14.1 µM (active); for `CNc1ccc(O)cc1`: “inactive”; for `C=CC(=O)OCCOCCOC(=O)C=C`: “inactive”.
For the compound `O=C1OC2(c3cc(Br)c(O)c(Br)c3Oc3c2cc(Br)c(O)c3Br)c2c(Cl)c(Cl)c(Cl)c(Cl)c21`, the Potency is 3.98 µM (active).
Still for that read-out and setting: the same measure for `Oc1ccc2cc(SSc3ccc4cc(O)ccc4c3)ccc2c1`: 44.7 µM (active).
Turning to `c1ccc2c(c1)ccc1cc3c(ccc4ccccc43)cc12`, the Potency result was “inactive”.
As to `C/C=C1\C(=O)C[C@H]2[C@@H]3CCC4=CC(=O)CC[C@]4(C)[C@H]3CC[C@]12C`, the Potency is 35.5 µM (active).
Consider `C=C(C)c1ccccc1`, for which the Potency result is “inactive”.
As to `O=C1OC(O)C(C(Cl)Cl)=C1Cl` (stereo unspecified), the Potency entry was “inactive”.
Consider `Cc1ccc(S(=O)(=O)Oc2ccc(N=Nc3ccc(-c4ccc(N=Nc5c(O)ccc6cc(S(=O)(=O)O)cc(S(=O)(=O)O)c56)c(C)c4)cc3C)cc2)cc1`, for which the Potency entry was “inactive”.

Test system in the next experiment: not listed separately
Nature of the experiment: qHTS assay for small molecule agonists of the antioxidant response element (ARE) signaling pathway (AID 651741; active = well fitted activation curve with a large enough effect in the signal ratio; the % refers to the signal ratio; note: potency is the fitted concentration of half-maximal effect; for activation: % of control where 0% means no effect). To be noted: HepG2 ARE-bla reporter, beta-lactamase FRET ratio, 16 h; series mostly up to 96 µM. A digest of the protocol:
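HepG2 ARE-bla reporter cells, 2,000/well; 5 h settle at 37 C/5% CO2; compound pin transfer (23 nL, DMSO); 16 h at 37 C; LiveBLAzer B/G FRET substrate, 2 h RT; fluorescence intensity read.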
Consider `Nc1ccc2cc3ccccc3cc2c1`, for which the Potency is 2.37 µM (active).
As for `O=C=Nc1ccc(Cc2ccc(N=C=O)cc2)cc1`, the Potency entry was “inactive”.
Consider `CNc1ccc(O)cc1`, for which the Potency was 13.3 µM (active).
Take `C=CC(=O)OCCOCCOC(=O)C=C`: the Potency is 47.3 µM (active).
As for `O=C1OC2(c3cc(Br)c(O)c(Br)c3Oc3c2cc(Br)c(O)c3Br)c2c(Cl)c(Cl)c(Cl)c(Cl)c21`, the Potency was 66.8 µM (active).
For `Oc1ccc2cc(SSc3ccc4cc(O)ccc4c3)ccc2c1`, the Potency is 13.3 µM (active).
The same measure, in the same setting: then `C/C=C1\C(=O)C[C@H]2[C@@H]3CCC4=CC(=O)CC[C@]4(C)[C@H]3CC[C@]12C`, with 2.98 µM (active); and `O=C1OC(O)C(C(Cl)Cl)=C1Cl` (stereo unspecified), with 29.8 µM (active).
